Assay results published in PubChem BioAssay (NCATS).
Results filed as inconclusive are left out. Where a call stands in place of a potency, no number is given. Activity calls are given as the source filed them. Unless noted, the call rests on the fitted dose curve; in most records, active means well fitted curve in the direction sought with a large enough effect; inconclusive means small, poorly fitted or top-dose-only effect, or another doubt; inactive means no such curve, though single readings can be large; an effect the other way counts as inactive or inconclusive.

Tests used:
[1] = target: Lysosomal acid glucosylceramidase (Homo sapiens) (UniProt P04062); assay: Glucocerebrosidase-p2 (AID 348; in the data active means potency below about 10 µM; further: potency means the concentration at half of the fitted maximal effect); settings: purified GBA, blue fluorogenic substrate, 40 min
Procedure, shortened: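 Normal human glucocerebrosidase (0.2 nM) with blue fluorogenic substrate (80 uM final) in citrate/phosphate pH 5.9 with 10mM sodium taurocholate, 0.01% tween-20; 40 min RT, NaOH/glycine stop; fluorescence Ex 365/Em 440; AC50 from a titration from 0.6 nM upwards.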

[2] = AP1 Signaling Pathway (AID 357; active means well fitted curve in either direction with a large enough effect, not every such curve was filed as active;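 further: ME-180 reporter cells stimulated with EGF at its EC50 level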); settings: ME-180 AP-1-bla reporter, EGF-induced, beta-lactamase ratio, 5 h; at 7.69 µM (top of the series) unless noted
Procedure, shortened: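 In this screen, ME-180 cells in Opti-MEM with 0.5% dialyzed FBS received EC50 EGF and compound titrations for 5 h. AP-1 reporter beta-lactamase was detected via CCF4 ratio, giving AC50 for positive and negative modulators.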

[3] = target: Cytochrome P450 1A2 (Homo sapiens) (UniProt P05177); assay: p450-cyp1a2 (AID 410; calls by dose curve; further: potency means the concentration at half of the fitted maximal effect); settings: recombinant CYP1A2, luciferin-ME demethylation, luminescence; series mostly up to 57 µM
Procedure, shortened: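 Read-out is luminescence from luciferin produced by CYP1A2 demethylation of Luciferin-ME (100uM, at Km). Detection reagent stopped the 60 min NADPH-dependent reaction; signals were normalized to 57 uM furafylline.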

[4] = NFAT Signaling Pathway (AID 444; active means well fitted curve in either direction with a large enough effect, not every such curve was filed as active;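 further: carbachol stimulus at about its EC50 of 1 µM final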); settings: Jurkat NFAT-bla M1, carbachol, beta-lactamase ratio, 5 h; at 7.69 µM (top of the series) unless noted
Procedure, shortened: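 Read-out: CCF4 FRET ratio (460 nm/530 nm) after 1 h RT dye loading, used for %activity and AC50 from titration series. Cells: Jurkat NFAT-β-lactamase/M1 line, treated with compound plus 1 uM carbachol for 5 h, 37 °C.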

[5] = Stat Signaling Pathway (AID 446; active means well fitted curve in either direction with a large enough effect, not every such curve was filed as active;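 further: ME-180 cervical cancer cells given 40 pM IL-6 alongside compound; SIE-controlled beta-lactamase reporter measured as 460/530 nm FRET emission ratio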); settings: ME-180 (cervical carcinoma) SIE beta-lactamase reporter, IL-6 stimulated, 5 h; at 7.69 µM (top of the series) unless noted
Procedure, shortened: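 Emission at 460 and 530 nm (excitation 405 nm) reports SIE-controlled beta-lactamase in ME-180 cells. Cells received compound with 40 pM IL-6 for 5 hrs at 37 C; data scaled between 300 pM IL-6 and 125 nM JAK-inhibitor controls.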

[6] = target: Glucocorticoid receptor (Homo sapiens) (UniProt P04150); assay: GR-GFP Redistribution (AID 450;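 active means compounds whose dose series gives a full or clear partial fitted curve of increased nuclear translocation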; further: potency means the concentration at half of the fitted maximal effect); settings: U2OS GR-GFP nuclear translocation, laser cytometry, 2 h
[7] = target: Glucocorticoid receptor (Homo sapiens) (UniProt P04150); assay: GR-EFC Redistribution (AID 451; calls by dose curve; further: potency means the concentration at half of the fitted maximal effect); settings: CHO-K1 GR-EFC translocation, beta-gal luminescence, 2 h
Procedure, shortened: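 Translocation of GR-ED fusion to nuclear EA restores b-gal, read by luminescence after 1 h room-temperature detection. Engineered CHO-K1 biosensor cells, 1,000/well, exposed 2 h at 37 C to titrations up to 46 uM final.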

[8] = target: Mitogen-activated protein kinase 10 (Mus musculus) (UniProt Q61831); assay: JNK3 AlphaScreen Assay (AID 530; active means well fitted curve in either direction with a large enough effect, not every such curve was filed as active;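 further: kinase came from lysate of stimulated human HepG2 cells; signal reports phosphorylation of biotinylated GST-cJun 1-79 at Ser73 with 10 µM ATP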); settings: JNK3 lysate, c-Jun phosphorylation; series mostly up to 57.1 µM
Procedure, shortened: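 Kinase buffer: 20 mM Tris-HCl pH 7.6, 10 mM MgCl2, 1 mM DTT, 0.1 mM Na3VO4, 0.01% Tween-20; ATP 10 uM. Substrate biotin-GST-cJun(1-79), enzyme from activated HepG2 lysates. Detection by Ser73 phospho-antibody AlphaScreen.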

[9] = target: 3',5'-cyclic-AMP phosphodiesterase 4B (Homo sapiens) (UniProt Q07343); assay: qHTS Assay for Inhibitors of PDE-IV (AID 607; active means well fitted activation curve with a large enough effect in the main read-out, with a control signal flat, not every such curve was filed as active); settings: HEK293 ACTOne CNG channel cells, membrane potential fluorescence; series mostly up to 22.9 µM
Procedure, shortened: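 The readout is membrane depolarisation from a cAMP-sensing CNG channel, detected with a potential dye at ex 535/em 590. Cells were HEK293-derived (endogenous PDE-IV) at 1000 cells/well, titrated up to 22.9 uM final.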

[10] = target: Cytochrome P450 3A4 (Homo sapiens) (UniProt P08684); assay: qHTS Assay for Activators of Cytochrome P450 3A4 (AID 885); settings: recombinant CYP3A4, Luciferin-PPXE luminescence, 60 min; series mostly up to 57.1 µM; further: nearly all actives have a fitted effect of over 65% in size
Procedure, shortened: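 Activators are scored by enhanced luminescence from CYP3A4 conversion of luciferin-PPXE (25uM, equal to KM) to luciferin, after 60 min at RT with an NADPH-regenerating system.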

[11] = qHTS Assay for Lipid Storage Modulators (AID 1519; calls by dose curve); settings: Drosophila S3 cells, BODIPY lipid droplet/cell ratio, laser cytometry, cells loaded with oleic acid; for activity change, negative = inhibition: at 57.5 µM (top of the series)
Procedure, shortened: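 Cells seeded at 5,000 per well were treated with compounds over a concentration series and loaded with oleic acid (400 uM, as added). Lipid droplet fluorescence (488 nm excitation, 500-530 nm channel) was read by laser-scanning cytometry and normalized to 20 uM Triacsin C.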

[12] = target: Dual specificity protein kinase CLK4 (Homo sapiens) (UniProt Q9HAZ1); assay: qHTS Assay for Inhibitors of CDC-like Kinase 4 (Kinase-Glo Assay) (AID 1770); settings: recombinant Clk4, Kinase-Glo ATP depletion luminescence; series mostly up to 66.7 µM; further: nearly all actives have a fitted effect of over 65% in size
Procedure, shortened: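 Inhibition was judged from remaining ATP, measured by Ultra-Glo luciferase bioluminescence after Clk4 (25 nM) had acted on RS peptide at 1 uM ATP for 4.5 hours, room temperature.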

[13] = target: Dual specificity protein kinase CLK4 (Homo sapiens) (UniProt Q9HAZ1); assay: qHTS Assay for Inhibitors of CDC-like Kinase 4 (ADP-Glo Assay) (AID 1771); settings: recombinant CLK4, ADP-Glo luminescence; series mostly up to 80 µM; further: nearly all actives have a fitted effect of over 70% in size
Procedure, shortened: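 In this ADP-Glo format, 1 uM ATP and 100 uM RS peptide served as substrates for 25 nM Clk4 in Mg2+/EGTA/DTT/Triton buffer; reactions ran 1 hr at room temperature before luminescent ADP quantification.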

[14] = target: Dual specificity protein kinase CLK4 (Homo sapiens) (UniProt Q9HAZ1); assay: qHTS Assay for Inhibitors of CDC-like Kinase 4 (ADP-FP Assay) (AID 1795); settings: Transcreener ADP fluorescence polarization; series mostly up to 50 µM;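 further: recombinant human CLK4 phosphorylating RS repeat peptide at 1 µM ATP; nearly all actives have a fitted effect of over 60% in size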
Procedure, shortened: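 Inhibition of ADP formation by 6.25 nM Clk4 is measured using 1 uM ATP and 100 uM RS repeat peptide over one hour. Produced ADP displaces a fluorescent tracer from antibody, lowering polarization.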

[15] = target: Ubiquitin carboxyl-terminal hydrolase 1 (Homo sapiens) (UniProt O94782); assay: Inhibitors of USP1/UAF1: Pilot qHTS (AID 504865); settings: purified USP1/UAF1, Ub-rhodamine cleavage fluorescence; series mostly up to 54.9 µM; further: nearly all actives have a fitted effect of over 35% in size; further: potency means the concentration at half of the fitted maximal effect;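 on activity change, negative = inhibition: rhodamine fluorescence freed from ubiquitin-rhodamine substrate followed over time; top concentration of the series differs between compounds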
Procedure, shortened: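 Kinetic fluorescence assay: 1nM USP1/UAF1, 15 min compound preincubation, then 150nM Ub-Rho; 480/540 nm.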

[16] = Counterscreen qHTS for small molecule stabilizers of the endoplasmic reticulum resident proteome: GLuc-NoTag assay (AID 1508627); settings: Gaussia luciferase NoTag secretion counterscreen, luminescence, thapsigargin 100 nM for final 4 h; series mostly up to 76.4 µM;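 further: SH-SY5Y cells given compound then 100 nM thapsigargin to empty ER calcium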
Procedure, shortened: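 Counterscreen line: SH-SY5Y-GLuc-NoTag cells, treated with compound 19 hr before a 4 hr, 100 nM thapsigargin calcium depletion. Secreted Gaussia luciferase in the medium was measured by luminescence after coelenterazine was added (0.07x final), with cells unlysed.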

[17] = Confirmatory qHTS for small molecule stabilizers of the endoplasmic reticulum resident proteome: Secreted ER Calcium Modulated Protein (SERCaMP) assay (AID 1508628); settings: SERCaMP secreted luciferase ER calcium/proteostasis reporter; series mostly up to 76.3 µM; further: nearly all actives have a fitted effect of over 40% in size; further: potency means the concentration at half of the fitted maximal effect
Procedure, shortened: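 GLuc-SERCaMP-expressing SH-SY5Y cells, pretreated 16 h with compound, are challenged with thapsigargin to empty ER calcium stores; after 4 h, coelenterazine is added directly to the medium and luminescence is imaged.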

[18] = Cell Viability qHTS for small molecule stabilizers of the endoplasmic reticulum resident proteome (AID 1508629); settings: cell viability counter-screen, 100 nM thapsigargin for final 4 h;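 further: compound exposure about 46 h in total before the viability read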; further: potency means the concentration at half of the fitted maximal effect;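 on max response: human SH-SY5Y neuroblastoma cells carrying the GLuc-SERCaMP reporter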
[19] = measured here: cell count channel max response
[20] = measured here: lipid channel max response

Chain of Lysosomal acid glucosylceramidase (Homo sapiens) (P04062 whole entry, looked up): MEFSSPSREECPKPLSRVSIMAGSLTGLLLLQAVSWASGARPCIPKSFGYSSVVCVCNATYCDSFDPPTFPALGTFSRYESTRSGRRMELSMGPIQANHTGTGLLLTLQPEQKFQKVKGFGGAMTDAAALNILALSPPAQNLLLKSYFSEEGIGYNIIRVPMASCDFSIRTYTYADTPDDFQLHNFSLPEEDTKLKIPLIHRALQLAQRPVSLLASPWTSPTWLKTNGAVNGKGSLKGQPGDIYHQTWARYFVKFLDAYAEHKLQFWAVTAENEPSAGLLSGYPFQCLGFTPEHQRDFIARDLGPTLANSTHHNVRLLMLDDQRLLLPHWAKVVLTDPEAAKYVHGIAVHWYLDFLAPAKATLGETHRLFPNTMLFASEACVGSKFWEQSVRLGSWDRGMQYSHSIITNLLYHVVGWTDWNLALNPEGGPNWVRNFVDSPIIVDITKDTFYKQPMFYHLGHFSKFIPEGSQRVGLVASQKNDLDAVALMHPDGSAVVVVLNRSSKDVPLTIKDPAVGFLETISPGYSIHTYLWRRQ
Chain of Cytochrome P450 3A4 (Homo sapiens) (P08684 whole entry, looked up): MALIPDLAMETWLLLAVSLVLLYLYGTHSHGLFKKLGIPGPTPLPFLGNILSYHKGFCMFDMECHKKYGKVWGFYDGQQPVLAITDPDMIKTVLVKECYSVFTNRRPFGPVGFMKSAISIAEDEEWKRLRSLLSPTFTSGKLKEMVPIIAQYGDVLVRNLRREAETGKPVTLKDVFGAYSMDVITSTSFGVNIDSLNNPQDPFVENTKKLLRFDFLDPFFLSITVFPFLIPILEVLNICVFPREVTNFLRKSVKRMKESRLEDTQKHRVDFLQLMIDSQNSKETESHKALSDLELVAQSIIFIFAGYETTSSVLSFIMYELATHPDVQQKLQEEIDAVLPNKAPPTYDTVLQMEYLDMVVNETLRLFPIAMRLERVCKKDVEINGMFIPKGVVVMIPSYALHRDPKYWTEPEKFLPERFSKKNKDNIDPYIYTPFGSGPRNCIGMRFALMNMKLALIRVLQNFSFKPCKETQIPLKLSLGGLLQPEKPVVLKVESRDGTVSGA
Chain of Glucocorticoid receptor (Homo sapiens) (P04150 whole entry, looked up, the tested form may be a part): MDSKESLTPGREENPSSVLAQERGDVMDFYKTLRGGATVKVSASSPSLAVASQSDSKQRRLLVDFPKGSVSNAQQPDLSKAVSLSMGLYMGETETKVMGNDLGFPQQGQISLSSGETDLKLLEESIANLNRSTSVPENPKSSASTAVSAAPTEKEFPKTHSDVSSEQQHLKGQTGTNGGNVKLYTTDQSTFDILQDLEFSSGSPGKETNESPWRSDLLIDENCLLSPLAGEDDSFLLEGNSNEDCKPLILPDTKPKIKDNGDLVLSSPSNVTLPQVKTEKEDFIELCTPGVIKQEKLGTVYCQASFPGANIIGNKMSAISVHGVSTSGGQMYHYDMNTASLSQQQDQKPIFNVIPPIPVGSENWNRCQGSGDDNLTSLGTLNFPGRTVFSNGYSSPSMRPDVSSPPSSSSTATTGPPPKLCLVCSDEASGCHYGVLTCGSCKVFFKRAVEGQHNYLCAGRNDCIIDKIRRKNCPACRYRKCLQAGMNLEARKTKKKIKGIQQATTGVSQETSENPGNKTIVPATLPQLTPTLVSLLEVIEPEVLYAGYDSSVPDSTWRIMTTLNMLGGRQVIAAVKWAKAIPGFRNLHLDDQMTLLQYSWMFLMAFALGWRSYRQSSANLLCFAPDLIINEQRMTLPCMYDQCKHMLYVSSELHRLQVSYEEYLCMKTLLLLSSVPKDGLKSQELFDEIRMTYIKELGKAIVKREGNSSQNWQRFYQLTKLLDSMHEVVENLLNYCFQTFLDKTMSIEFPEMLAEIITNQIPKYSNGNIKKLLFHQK
Chain of 3',5'-cyclic-AMP phosphodiesterase 4B (Homo sapiens) (Q07343 whole entry, looked up): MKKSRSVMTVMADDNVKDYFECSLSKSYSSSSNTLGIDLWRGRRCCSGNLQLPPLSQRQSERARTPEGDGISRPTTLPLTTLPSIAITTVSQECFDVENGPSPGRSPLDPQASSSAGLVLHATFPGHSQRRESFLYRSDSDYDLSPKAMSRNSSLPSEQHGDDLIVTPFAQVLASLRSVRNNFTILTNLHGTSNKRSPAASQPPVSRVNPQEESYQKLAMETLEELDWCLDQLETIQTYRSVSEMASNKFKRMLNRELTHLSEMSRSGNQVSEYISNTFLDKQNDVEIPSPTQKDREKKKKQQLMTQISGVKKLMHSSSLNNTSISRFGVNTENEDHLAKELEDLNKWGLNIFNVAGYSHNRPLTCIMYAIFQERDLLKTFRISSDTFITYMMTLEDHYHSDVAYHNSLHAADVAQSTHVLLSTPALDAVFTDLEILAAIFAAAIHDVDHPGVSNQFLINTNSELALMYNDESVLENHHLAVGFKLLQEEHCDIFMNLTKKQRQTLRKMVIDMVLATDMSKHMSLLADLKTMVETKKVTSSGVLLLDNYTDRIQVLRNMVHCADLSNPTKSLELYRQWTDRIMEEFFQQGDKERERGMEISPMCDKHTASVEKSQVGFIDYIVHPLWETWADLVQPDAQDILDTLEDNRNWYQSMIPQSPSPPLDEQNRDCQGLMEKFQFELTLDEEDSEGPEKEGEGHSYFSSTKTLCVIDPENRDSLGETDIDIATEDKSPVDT
Chain of Cytochrome P450 1A2 (Homo sapiens) (P05177 whole entry, looked up): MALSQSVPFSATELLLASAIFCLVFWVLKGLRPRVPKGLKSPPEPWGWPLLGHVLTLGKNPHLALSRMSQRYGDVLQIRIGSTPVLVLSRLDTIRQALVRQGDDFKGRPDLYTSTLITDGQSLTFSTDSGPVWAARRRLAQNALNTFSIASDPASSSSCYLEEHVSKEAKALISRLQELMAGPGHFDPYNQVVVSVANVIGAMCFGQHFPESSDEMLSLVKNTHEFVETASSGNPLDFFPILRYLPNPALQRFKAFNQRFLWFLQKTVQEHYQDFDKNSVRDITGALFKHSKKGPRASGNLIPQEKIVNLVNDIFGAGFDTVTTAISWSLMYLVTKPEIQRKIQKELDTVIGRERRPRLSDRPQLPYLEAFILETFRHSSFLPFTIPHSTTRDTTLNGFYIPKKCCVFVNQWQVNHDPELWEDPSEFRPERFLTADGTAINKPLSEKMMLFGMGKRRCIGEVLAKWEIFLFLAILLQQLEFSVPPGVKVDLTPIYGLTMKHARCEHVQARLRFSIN
Chain of Dual specificity protein kinase CLK4 (Homo sapiens) (Q9HAZ1 whole entry, looked up): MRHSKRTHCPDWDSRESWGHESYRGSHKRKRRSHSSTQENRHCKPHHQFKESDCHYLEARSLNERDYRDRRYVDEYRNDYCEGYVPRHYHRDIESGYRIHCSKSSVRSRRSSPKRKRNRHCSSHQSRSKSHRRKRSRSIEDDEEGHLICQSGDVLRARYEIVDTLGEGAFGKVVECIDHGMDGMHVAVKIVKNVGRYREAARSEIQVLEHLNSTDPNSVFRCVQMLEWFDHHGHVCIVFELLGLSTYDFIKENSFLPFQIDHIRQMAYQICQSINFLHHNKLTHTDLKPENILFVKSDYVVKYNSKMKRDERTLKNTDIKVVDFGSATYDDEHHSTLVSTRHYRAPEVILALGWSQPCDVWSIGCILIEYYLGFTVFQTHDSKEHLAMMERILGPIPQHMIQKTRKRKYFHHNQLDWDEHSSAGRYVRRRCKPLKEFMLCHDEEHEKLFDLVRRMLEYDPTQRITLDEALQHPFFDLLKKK
Chain of Ubiquitin carboxyl-terminal hydrolase 1 (Homo sapiens) (O94782 whole entry, looked up): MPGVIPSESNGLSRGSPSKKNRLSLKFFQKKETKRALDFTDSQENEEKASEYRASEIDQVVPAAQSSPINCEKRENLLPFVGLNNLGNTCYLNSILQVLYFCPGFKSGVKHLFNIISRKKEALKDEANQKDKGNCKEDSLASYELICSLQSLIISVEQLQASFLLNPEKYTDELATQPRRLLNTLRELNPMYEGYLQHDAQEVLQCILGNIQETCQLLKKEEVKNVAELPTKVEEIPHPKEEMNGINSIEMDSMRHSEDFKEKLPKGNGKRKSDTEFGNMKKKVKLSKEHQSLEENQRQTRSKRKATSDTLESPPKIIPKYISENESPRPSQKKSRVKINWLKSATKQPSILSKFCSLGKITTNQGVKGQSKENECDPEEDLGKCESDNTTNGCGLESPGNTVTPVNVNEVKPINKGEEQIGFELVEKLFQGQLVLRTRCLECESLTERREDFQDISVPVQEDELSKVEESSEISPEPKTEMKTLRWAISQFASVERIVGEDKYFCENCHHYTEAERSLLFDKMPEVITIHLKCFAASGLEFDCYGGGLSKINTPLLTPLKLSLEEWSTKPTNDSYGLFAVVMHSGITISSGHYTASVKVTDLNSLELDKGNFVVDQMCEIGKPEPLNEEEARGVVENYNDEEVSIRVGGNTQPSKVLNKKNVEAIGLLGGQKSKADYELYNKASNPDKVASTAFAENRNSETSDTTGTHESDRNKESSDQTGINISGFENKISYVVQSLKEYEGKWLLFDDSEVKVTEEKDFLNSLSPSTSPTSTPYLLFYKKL

SMILES: Cc1nc2cnc(N3CCN(C)CC3)nc2n(Cc2ccc(F)cc2)c1=O
- Potency [1]: > 11.4 µM (inactive)
- activity change, negative = inhibition [2]: 1.11% (inactive)
- Potency [3]: inactive
- activity change, negative = inhibition [4]: -12.3% (inactive)
- activity, negative = inhibition [5]: -4.86% (inactive)
- Potency [6]: > 9.22 µM (inactive)
- Potency [7]: > 46 µM (inactive)
- outcome [8]: inactive
- Potency [9]: inactive
- Potency [10]: inactive
- activity change, negative = inhibition [11]: 3.55% (inactive)
- max response [11, 19]: -0.123%
- max response [11, 20]: 1.24%
- Potency [12]: inactive
- Potency [13]: inactive
- Potency [14]: inactive
- Potency [15]: inactive
- Potency [16]: inactive
- Potency [17]: inactive

SMILES: Cc1ccccc1-c1nc(N2CCN(C)CC2)c2ccccc2n1
- Potency [1]: > 11.4 µM (inactive)
- activity change, negative = inhibition [2]: 5.49% (inactive)
- Potency [3]: 3.98 µM (active)
- activity change, negative = inhibition [4]: 0.11% (inactive)
- activity, negative = inhibition [5]: 0.381% (inactive)
- Potency [6]: > 46 µM (inactive)
- Potency [7]: > 46 µM (inactive)
- outcome [8]: inactive
- Potency [10]: inactive
- Potency [12]: inactive
- Potency [13]: inactive
- Potency [14]: inactive
- Potency [15]: 28.2 µM (active)
- Potency [16]: inactive
- Potency [17]: 20 µM (active)

SMILES: COc1ccc(-c2nc3cnc(N4CCNCC4)nc3n(-c3ccc(OC)cc3)c2=O)cc1
- Potency [1]: > 11.4 µM (inactive)
- Potency [6]: > 9.22 µM (inactive)
- Potency [7]: > 46 µM (inactive)
- outcome [8]: inactive
- Potency [9]: inactive
- activity change, negative = inhibition [11]: 1.3% (inactive)
- max response [11, 19]: 15%
- max response [11, 20]: 15.1%
- Potency [12]: inactive
- Potency [13]: inactive
- Potency [14]: inactive
- Potency [15]: inactive
- Potency [16]: inactive
- Potency [17]: inactive
- Potency [18]: 25.1 µM (active)

SMILES: O=c1c(-c2ccc(F)cc2)nc2cnc(N3CCNCC3)nc2n1-c1ccccc1
- Potency [1]: > 11.4 µM (inactive)
- Potency [3]: 10 µM (active)
- Potency [9]: inactive
- Potency [10]: inactive
- activity change, negative = inhibition [11]: 6.93% (inactive)
- max response [11, 19]: 19.9%
- max response [11, 20]: 25.6%
- Potency [12]: inactive
- Potency [13]: inactive
- Potency [14]: inactive
- Potency [15]: inactive
- Potency [16]: inactive
- Potency [17]: inactive
- max response [18]: -15.9% (inactive)

SMILES: COCCn1c(=O)c(-c2cn(C)c3ccccc23)nc2cnc(N3CCNCC3)nc21
- Potency [1]: > 11.4 µM (inactive)
- activity change, negative = inhibition [2]: 16% (inactive)
- Potency [3]: 12.6 µM (active)
- activity change, negative = inhibition [4]: 18.5% (inactive)
- Potency [6]: > 9.22 µM (inactive)
- Potency [7]: > 46 µM (inactive)
- outcome [8]: inactive
- Potency [9]: inactive
- Potency [10]: inactive
- Potency [12]: inactive
- Potency [13]: inactive
- Potency [14]: inactive
- Potency [15]: inactive
- Potency [16]: inactive
- max response [18]: -7.1% (inactive)
